Experimental data: PubChem BioAssay (Tox21)
Values joined by “and” are separate entries in the source; they are usually repeats but may differ in a detail not shown here. Identical values can stand only once. Results filed as inconclusive are left out. A call without a number means that no potency is given here. More than one record can exist for a structure, and the calls need not agree. Active and inactive are the calls of the source. Unless noted, the call rests on the fitted dose curve; in most records, active means well fitted curve in the direction sought with a large enough effect in the repeat runs; inconclusive means weak or mixed curves; inactive means no such curve, though single readings can be large; an effect the other way counts as inactive or inconclusive.

What was measured:
[1] = qHTS assay to identify small molecule antagonists of the glucocorticoid receptor (GR) signaling pathway - cell viability counter screen (AID 720693); further: nearly all actives have a fitted effect of over 55% in size
[2] = qHTS assay for identifying genotoxic compounds that show differential cytotoxicity against isogenic chicken DT40 cell lines with known DNA damage response pathways - wild type cell line (AID 743012); further: nearly all actives have a fitted effect of over 60% in size; further: potency means the concentration at half of the fitted maximal effect
In short: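 Cytotoxicity in repair-proficient parental chicken DT40 cells serves as the comparator for Rad54/Ku70- and Rev3-deficient lines. Cells were exposed to compounds for 40 h at 37 C/5% CO2, and ATP-based luminescence (CellTiter-Glo) measured viability.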

[3] = qHTS assay for identifying genotoxic compounds that show differential cytotoxicity against isogenic chicken DT40 cell lines with known DNA damage response pathways - Rev3 mutant cell line (AID 743014); further: nearly all actives have a fitted effect of over 55% in size; further: potency means the concentration at half of the fitted maximal effect
[4] = qHTS assay for identifying genotoxic compounds that show differential cytotoxicity against isogenic chicken DT40 cell lines with known DNA damage response pathways - Rad54/Ku70 mutant cell line (AID 743015); further: nearly all actives have a fitted effect of over 60% in size; further: potency means the concentration at half of the fitted maximal effect
[5] = qHTS assay to identify small molecule antagonists of the androgen receptor (AR) signaling pathway - cell viability counter screen (AID 743033; further: nearly all actives have a fitted effect of over 45% in size; further: potency means the concentration at half of the fitted maximal effect)
[6] = qHTS assay to identify small molecule antagonists of the androgen receptor (AR) signaling pathway using the MDA cell line - cell viability counter screen (AID 743041; further: nearly all actives have a fitted effect of over 45% in size)
In short: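 Viability read by CellTiter-Fluor fluorescence in the same wells as the antagonist screen, added after 15.5 h of a 16 h, 37C exposure. Human breast carcinoma MDA-kb2 AR-luc cells, compounds co-dosed with agonist R1881.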

[7] = qHTS assay to identify small molecule antagonists of the thyroid receptor (TR) signaling pathway - cell viability counter screen (AID 743064); further: nearly all actives have a fitted effect of over 50% in size; further: potency means the concentration at half of the fitted maximal effect
In short: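 Fluorescence from CellTiter-Fluor, added after 23.5 h exposure at 37 °C, reported viability of GH3.TRE-Luc cells co-treated with compound and 1 nM T3. Measured in the same wells as the luciferase TR readout.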

[8] = qHTS assay to identify small molecule antagonists of the thyroid receptor (TR) signaling pathway (AID 743065); further: nearly all actives have a fitted effect of over 55% in size; further: potency means the concentration at half of the fitted maximal effect
In short: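 Antagonism measured as loss of luciferase signal in GH3 cells stably carrying a TRE-luciferase reporter, co-treated with compound and T3 (1 nM final) for 23.5 h at 37 C. Viability was read in the same well by CellTiter-Fluor.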

[9] = system: thyroid hormone receptor (rat, GH3 cells); assay: qHTS assay to identify small molecule agonists of the thyroid receptor (TR) signaling pathway (AID 743066; calls by dose curve)
[10] = qHTS assay to identify small molecule antagonists of the estrogen receptor alpha (ER-alpha) signaling pathway - cell viability counter screen (AID 743074; calls by dose curve;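 further: HEK293 cells carrying ER-alpha-UAS-bla reporter stimulated with 17beta-estradiol; nearly all actives have a fitted effect of over 45% in size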; further: potency means the concentration at half of the fitted maximal effect)
[11] = qHTS assay to identify small molecule antagonists of the estrogen receptor alpha (ER-alpha) signaling pathway using the BG1 cell line - cell viability counter screen (AID 743081);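 further: compound given together with 17beta-estradiol as the ER stimulus; series mostly up to about 70 µM; nearly all actives have a fitted effect of over 45% in size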
Aromatase (Homo sapiens) = Aromatase (Homo sapiens) (UniProt P11511); assay: qHTS assay to identify aromatase inhibitors (AID 743083); further: nearly all actives have a fitted effect of over 55% in size; further: potency means the concentration at half of the fitted maximal effect
Chain of Aromatase (Homo sapiens) (P11511 whole entry, looked up): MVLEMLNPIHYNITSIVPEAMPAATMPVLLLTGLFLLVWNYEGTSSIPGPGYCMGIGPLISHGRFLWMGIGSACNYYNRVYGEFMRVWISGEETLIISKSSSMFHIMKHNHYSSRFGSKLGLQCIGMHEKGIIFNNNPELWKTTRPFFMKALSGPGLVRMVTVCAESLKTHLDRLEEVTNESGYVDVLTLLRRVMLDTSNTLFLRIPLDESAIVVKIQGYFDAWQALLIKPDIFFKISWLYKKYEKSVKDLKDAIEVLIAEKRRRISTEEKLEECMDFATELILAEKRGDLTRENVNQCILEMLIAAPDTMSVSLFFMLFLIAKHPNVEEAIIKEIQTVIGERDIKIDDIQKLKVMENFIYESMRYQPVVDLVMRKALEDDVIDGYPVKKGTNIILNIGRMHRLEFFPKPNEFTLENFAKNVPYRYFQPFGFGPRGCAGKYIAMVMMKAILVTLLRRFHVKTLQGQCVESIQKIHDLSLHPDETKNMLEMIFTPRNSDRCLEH

[12] = qHTS assay to identify aromatase inhibitors - cell viability counter screen (AID 743084); further: potency means the concentration at half of the fitted maximal effect
[13] = molecular target: Estrogen receptor (Homo sapiens) (UniProt P03372); assay: qHTS assay to identify small molecule antagonists of the estrogen receptor alpha (ER-alpha) signaling pathway (AID 743069; active means well fitted curve in the direction sought with a large enough effect in the signal ratio in the repeat runs, not every such curve was filed as active; the % refers to the signal ratio)
Chain of Estrogen receptor (Homo sapiens) (P03372 whole entry, looked up): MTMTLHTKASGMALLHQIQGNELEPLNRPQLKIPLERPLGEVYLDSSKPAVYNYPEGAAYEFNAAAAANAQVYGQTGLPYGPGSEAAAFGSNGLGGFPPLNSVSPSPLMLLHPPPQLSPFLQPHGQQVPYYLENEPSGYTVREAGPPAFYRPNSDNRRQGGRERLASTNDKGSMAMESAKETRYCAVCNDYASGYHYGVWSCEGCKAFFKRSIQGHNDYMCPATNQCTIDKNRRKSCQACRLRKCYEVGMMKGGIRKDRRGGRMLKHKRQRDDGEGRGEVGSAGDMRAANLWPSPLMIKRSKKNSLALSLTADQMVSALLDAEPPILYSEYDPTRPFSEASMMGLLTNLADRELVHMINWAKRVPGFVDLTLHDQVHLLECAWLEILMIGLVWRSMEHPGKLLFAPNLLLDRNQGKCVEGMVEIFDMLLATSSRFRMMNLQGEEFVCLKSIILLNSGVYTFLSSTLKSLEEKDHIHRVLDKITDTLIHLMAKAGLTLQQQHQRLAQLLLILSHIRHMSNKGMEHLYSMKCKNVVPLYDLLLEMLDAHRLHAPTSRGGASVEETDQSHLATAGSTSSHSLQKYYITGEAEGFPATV
In short: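 Antagonist mode: compounds in DMSO were co-added with 17beta-estradiol to ER-alpha-bla HEK293 cells (2% charcoal-stripped serum) and left 18 h at 37C. Reporter inhibition was measured as FRET fluorescence after 2 h LiveBLAzer substrate at room temperature.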

[14] = molecular target: Estrogen receptor (Homo sapiens) (UniProt P03372); assay: qHTS assay to identify small molecule agonists of the estrogen receptor alpha (ER-alpha) signaling pathway (AID 743075; calls by dose curve;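 further: HEK293 GripTite cells with ER-alpha and UAS-driven beta-lactamase reporter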)
[15] = molecular target: Estrogen receptor (Homo sapiens) (UniProt P03372); assay: qHTS assay to identify small molecule agonists of the estrogen receptor alpha (ER-alpha) signaling pathway using the BG1 cell line (AID 743079); further: nearly all actives have a fitted effect of over 20% in size; further: potency means the concentration at half of the fitted maximal effect
[16] = qHTS assay to identify small molecule antagonists of the estrogen receptor alpha (ER-alpha) signaling pathway using the BG1 cell line (AID 743080; calls by dose curve;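 further: BG1 cells stimulated with 17beta-estradiol alongside compound; series mostly up to about 70 µM; nearly all actives have a fitted effect of over 25% in size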)
In short: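 Readout is ONE-Glo luminescence, taken 30 min at room temperature after reagent addition, preceded by a CellTiter-Fluor viability read; BG1-Luc-4E2 cells had received compound and 17beta-estradiol for 21.5 h at 37 C.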

| SMILES | Potency [1] | Potency [2] | Potency [3] | Potency [4] | Potency [5] | Potency [6] | Potency [7] | Potency [8] | Potency [9] | Potency [10] | Potency [11] | Potency (Aromatase (Homo sapiens)) | Potency [12] | Potency [13] | Potency [14] | Potency [15] | Potency [16] |
| --- | --- | --- | --- | --- | --- | --- | --- | --- | --- | --- | --- | --- | --- | --- | --- | --- | --- |
| CC(O)CCO (configuration not stated) | inactive | inactive | inactive and 68.6 µM (active) | inactive | inactive | inactive | inactive | inactive | inactive | inactive | inactive | inactive | inactive | – | – | – | – |
| COc1ccc(C=O)cc1 | inactive | inactive | inactive | inactive | inactive | inactive | inactive | – | inactive | inactive | inactive | inactive | inactive | inactive | inactive | inactive | inactive |
| C=CCN(CC=C)C(=O)C(Cl)Cl | inactive | inactive | inactive | inactive | inactive | inactive | inactive | inactive | inactive | inactive | inactive | inactive | inactive | – | – | – | – |
| CCOP(=S)(OCC)O/N=C(\C#N)c1ccccc1 | inactive | inactive | inactive | inactive | inactive | inactive | inactive | inactive | inactive | inactive | inactive | inactive | inactive | – | – | – | – |
| CCCCCCCCCCCOC(=O)c1ccccc1C(=O)OCCCCCCCCCCC | inactive | inactive | inactive | inactive | inactive | inactive | inactive | – | inactive | inactive | inactive | inactive | inactive | inactive | inactive | 26.6 µM (active) and inactive | inactive |
| COc1ccc(C(CN(C)C)C2(O)CCCCC2)cc1 (configuration not stated) | inactive | inactive | inactive | inactive | inactive | inactive | inactive | – | inactive | inactive | inactive | inactive | inactive | – | – | – | – |
| c1ccc(N=Nc2ccccc2)cc1 | inactive | inactive | inactive | inactive | inactive | inactive | inactive | inactive | inactive | inactive | inactive | inactive | inactive | – | – | – | – |
| Oc1ccc(-c2ccccc2)cc1 | inactive | inactive | 60.3 µM (active) | inactive | inactive | inactive | – | – | inactive | inactive | inactive | inactive | inactive | inactive | – | – | – |
| S=C1NCCN1 | inactive | inactive | inactive | inactive | inactive | inactive | – | – | inactive | inactive | inactive | inactive | inactive | – | – | – | – |
| Cc1ccc(OP(=O)(Oc2ccc(C)cc2)Oc2ccc(C)cc2)cc1 | inactive | – | 38.6 µM (active) | 43.2 µM (active) and 48.6 µM (active) | inactive | – | inactive | inactive | inactive | inactive | inactive | inactive | inactive | – | – | – | – |
| CCCCCc1cc(O)cc(O)c1 | inactive | inactive | inactive | – | inactive | inactive | inactive | – | inactive | inactive | inactive | inactive | inactive | – | – | – | – |
| CCOC(=S)S | inactive | 24.3 µM (active) and 16.3 µM (active) | 21.7 µM (active) and 16.3 µM (active) | 24.3 µM (active) and 16.3 µM (active) | 13.8 µM (active) and 8.26 µM (active) | – | inactive | 51.7 µM (active) | inactive | inactive | inactive | 68.6 µM (active) and 58 µM (active) | – | – | – | – | – |
| NNC(N)=S | inactive | 28.4 µM (active) | 20.1 µM (active) | 28.4 µM (active) | 14.3 µM (active) | – | inactive | inactive | inactive | – | inactive | 50.4 µM (active) and inactive | 28.4 µM (active) and inactive | inactive | inactive | inactive | inactive |
| Oc1cc(Cl)ccc1Oc1ccc(Cl)cc1Cl | – | 7.02 µM (active) | 11.4 µM (active) | 26.6 µM (active) and 10.3 µM (active) | inactive | inactive | 11.5 µM (active) | – | inactive | inactive and 11.2 µM (active) | inactive | inactive and 24.8 µM (active) | inactive and 22.2 µM (active) | – | – | – | – |
| CCCCOCCOP(=O)(OCCOCCCC)OCCOCCCC | inactive | – | 54.5 µM (active) | 48.6 µM (active) | inactive | inactive | 54.5 µM (active) and inactive | – | inactive | – | inactive | inactive | inactive | inactive | inactive | inactive | inactive |
